Results from PubChem BioAssay (NCATS).
Records with an inconclusive call do not appear. Calls of active or inactive are those of the source. The call rests on the fitted dose curve; in most records, active means well fitted curve in the direction sought with a large enough effect; inconclusive means small, poorly fitted or top-dose-only effect, or another doubt; inactive means no such curve, though single readings can be large; an effect the other way counts as inactive or inconclusive.

How the values were obtained:
JEG-3 = experiment: Primary qHTS to identify gynecologic anti-cancer compounds using libraries of approved drugs and bioactive compounds (AID 1345084); settings: Gynecologic cancer cell panel viability, ATPlite luminescence, 48 h; series mostly up to 57.5 µM; further: nearly all actives have a fitted effect of over 55% in size
Method in brief: (§1)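 Five-point cytotoxicity, 48 h drug exposure at 37 C, 5% CO2, on cells seeded 16 h beforehand. ATP content read by ATPlite luminescence.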

OV90 = experiment: as above; settings: Gynecologic cancer cell panel viability, ATPlite luminescence, 48 h; series mostly up to 57.5 µM
Method in brief: as §1

PA-1 = experiment: as above; settings: Gynecologic cancer cell panel viability, ATPlite luminescence, 48 h; series mostly up to 57.5 µM
Method in brief: as §1

SKOV3 = experiment: as above; settings: Gynecologic cancer cell panel viability, ATPlite luminescence, 48 h; series mostly up to 57.5 µM
Method in brief: as §1

Tov-21-G = experiment: as above; settings: Gynecologic cancer cell panel viability, ATPlite luminescence, 48 h; series mostly up to 57.5 µM
Method in brief: as §1

Tov112D = experiment: as above; settings: Gynecologic cancer cell panel viability, ATPlite luminescence, 48 h; series mostly up to 57.5 µM
Method in brief: as §1

[1] = Drug repurposing screens with cells derived from glioblastoma tumor samples (AID 1345199); settings: GBM patient neurospheres viability, ATP luminescence, 48 h; further: nearly all actives have a fitted effect of over 40% in size
Method in brief: (§2)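 Four patient lines of CD133+ GBM neurospheres were screened at several concentrations; hits were retested in those lines plus three slower-growing GBM lines, using 48-hour treatment and ATP-based viability.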

astro = experiment: as above; settings: viability, ATP luminescence, 48 h; series mostly up to 45.9 µM
Method in brief: as §2

[2] = at 45.9 µM (top of the series), tumour line B
[3] = at 45.9 µM (top of the series), tumour line D
On the % scale 0 is the no-effect control and ±100 the full control effect.

CC(=O)O[C@H]1[C@H](Oc2ccccc2COC(=O)C2(O)C=CCCC2=O)O[C@H](CO)[C@@H](O)[C@@H]1O (some centres not stated)
inactive: Potency (JEG-3) | Potency (OV90) | Potency (PA-1) | Potency (SKOV3) | Potency (Tov-21-G) | Potency (Tov112D)

CC1(CO)CC[C@]2(C(=O)O[C@@H]3O[C@H](CO)[C@@H](O)[C@H](O)[C@H]3O)CC[C@]3(C)C(=CCC4[C@@]5(C)C[C@H](O)[C@H](O[C@@H]6OC[C@@H](O)[C@H](O)[C@H]6O)[C@@](C)(CO)C5CC[C@]43C)C2C1 (some centres not stated)
inactive: activity change, negative = cytotoxicity (JEG-3) 16.2% [at 11.6 µM] | activity change, negative = cytotoxicity (OV90) 9.02% [at 11.6 µM] | activity change, negative = cytotoxicity (PA-1) -3.32% [at 11.6 µM] | activity change, negative = cytotoxicity (SKOV3) 2.79% [at 11.6 µM] | activity change, negative = cytotoxicity (Tov-21-G) 4.01% [at 11.6 µM] | activity change, negative = cytotoxicity (Tov112D) -0.665% [at 11.6 µM]

Cc1cc(C)cc(NC(=O)Cc2ccc(OC(C)(C)C(=O)O)cc2)c1
inactive: Potency (JEG-3) | Potency (OV90) | Potency (PA-1) | Potency (SKOV3) | Potency (Tov-21-G) | Potency (Tov112D)

COc1ccccc1-n1c(SCC(=O)Nc2nc3ccc(C)cc3s2)nc2c(c1=O)SCC2
inactive: Potency (JEG-3) | Potency (OV90) | Potency (PA-1) | Potency (SKOV3) | Potency (Tov-21-G) | Potency (Tov112D)

CC(C)c1ccc(CC(=O)N2CCC[C@@H](c3cccc(OC(C)(C)C(=O)O)c3)C2)cc1
inactive: Potency (JEG-3) | Potency (OV90) | Potency (PA-1) | Potency (SKOV3) | Potency (Tov-21-G) | Potency (Tov112D)

O=C(NCC(=O)N1CC[C@H](NC2CCC(O)(c3ccc(-c4ncccn4)cn3)CC2)C1)c1cccc(C(F)(F)F)c1 (some centres not stated)
inactive: Potency (JEG-3) | Potency (OV90) | Potency (PA-1) | Potency (SKOV3) | Potency (Tov-21-G) | Potency (Tov112D)

CCCCNC(=O)[C@@H]1Cc2ccccc2N1C(=O)[C@@H](N)CC
inactive: Potency (JEG-3) | Potency (OV90) | Potency (PA-1) | Potency (SKOV3) | Potency (Tov-21-G) | Potency (Tov112D)

CCC(=O)O[C@]1(C(=O)CCl)[C@@H](C)C[C@H]2[C@@H]3C[C@H](F)C4=CC(=O)C=C[C@]4(C)[C@@]3(F)[C@@H](O)C[C@@]21C
inactive: Potency (JEG-3) | Potency (OV90) | Potency (PA-1) | Potency (SKOV3) | Potency (Tov-21-G) | Potency (Tov112D) | activity, negative = cell killing [1, 2] -14.4% | activity, negative = cell killing [1, 3] -33.8% | Potency (astro)

OC[C@H]1O[C@@H](OCCc2ccc(O)cc2)[C@H](O)[C@@H](O)[C@@H]1O
inactive: Potency (JEG-3) | Potency (OV90) | Potency (PA-1) | Potency (SKOV3) | Potency (Tov-21-G) | Potency (Tov112D) | activity, negative = cell killing [1, 2] -17.4% | activity, negative = cell killing [1, 3] 11.3% | activity, negative = cell killing ([1]; at 46 µM (top of the series), tumour line A) -5.89% | activity, negative = cell killing ([1]; at 46.1 µM (top of the series), tumour line C) 4.11% | Potency (astro)
